# Laboratory results published in PubChem BioAssay AID463173 (ICCB-Longwood Screening Facility, Harvard Medical School, 2010).
# The campaign covered roughly 52,000 compounds. About 4,300 (8.3%) were called active. No stated cut-off is given here; in the data, active means survival mostly below about 52% (no sharp cut-off); inactive means mostly above about 56%. Only a selection was taken, and actives are over-represented in it overall.
# Test system: DeltatarO mutant
# Experiment: growth inhibition of S. aureus wild type versus tarO mutant, primary screen, teichoic acid synthesis inhibitors, RN4220, OD600 (AID 463173)
# Conditions: OD600, 18 h, active compounds read low, screened at 18.75 µg/mL (by protocol)
row,SMILES,survival
1,Cc1ccc(CNC(=O)c2cc(-c3ccc(Cl)cc3)on2)cc1,93% (inactive)
2,COc1ccc(-c2noc(CCC(=O)NCc3ccc(C)cc3)n2)cc1,103% (inactive)
3,CCOC(=O)c1c(NC(=O)c2cc(=O)c3cc(C)cc(C)c3o2)sc(C)c1C,48% (active)
4,CCc1ccc(-n2nc(C)c3c(C)cc(=O)n(CC(=O)Nc4cc(Cl)ccc4OC)c32)cc1,52% (active)
5,Cc1cc(C)cc(NC(=O)N2CCC(NC(=O)C3CCCCC3)CC2)c1,92% (inactive)
6,CCc1ccc(CNC(=O)c2cc3c(=O)n(Cc4cccs4)ccc3nc2C)cc1,32% (active)
7,Cc1cc(C)n(-c2nc(C)c(C)c(=O)n2CC(=O)Nc2ccc(Cl)c(Cl)c2)n1,82% (inactive)
8,COc1ccc(NC(=O)Cn2c(=O)n(CCc3ccccc3)c(=O)c3sc4ccccc4c32)cc1,76% (inactive)
9,Cc1ccc(-c2cn3c(n2)sc2cc(C(=O)NCc4cccs4)ccc23)cc1,78% (inactive)
10,CC(C)C(OC(=O)c1cccs1)C(=O)NC1CCCC1 (stereo not given),96% (inactive)
11,COC(=O)c1ccc(NS(=O)(=O)c2c(C)nc3sccn3c2=O)cc1,72% (active)
12,COC(=O)c1ccc(NC(=O)N2CCN(c3nnc(C)c4c(C)n(-c5ccccc5)nc34)CC2)cc1,65% (inactive)
13,Cc1cccc(C(=O)Nc2ccc(-c3nc4cc(C(C)C)ccc4o3)cc2)c1,34% (active)
14,CCOC(=O)c1ccc(NC(=O)CSc2nc(C)c(Cc3ccccc3)c(=O)[nH]2)cc1,45% (active)
15,COc1ccc(/C=C/C(=O)N2CCC(c3nc4ccccc4o3)CC2)cc1OC,86% (inactive)
16,CCN(CC)CCCNC(=O)CSc1nc2nc(C)c(Cc3ccccc3C)c(C)n2n1,75% (inactive)
17,O=C(NCc1ccccc1Cl)C1CCCN(S(=O)(=O)c2cccc3nsnc23)C1 (stereo not given),91% (inactive)
18,CCC1CCCCN1S(=O)(=O)c1cc2c(cc1C)NC(=O)CO2 (stereo not given),105% (inactive)
19,Cc1nc2ccn(Cc3ccco3)c(=O)c2cc1C(=O)NCc1ccccc1F,86% (inactive)
20,CCn1c(=O)cc(OCC(=O)N2CCN(c3ccc(OC)cc3)CC2)c2ccccc21,71% (inactive)
21,Cc1ccc(-c2ccc(=O)n(CC(=O)Nc3ccc(C)cc3Cl)n2)cc1,50% (inactive)
22,O=C(CSc1c2c(nc3ccccc13)CCC2)Nc1ccc(F)cc1,127% (inactive)
23,COc1cccc(NC(=O)c2ccc(CNS(=O)(=O)c3ccc4c(c3)C(C)(C)C(=O)N4C)cc2)c1,51% (inactive)
24,CCCN(CCC)CC(O)Cn1cc(/C=C/C(=O)c2ccc(Br)cc2)c2ccccc21 (stereo not given),66% (inactive)

row,SMILES,survival
1,O=C(NCc1ccccc1)C1CCCN(c2ncccn2)C1 (stereo not given),88% (inactive)
2,CCOC(=O)c1cccc(NC(=O)Cn2c(=O)c3cccn3c3ccccc32)c1,100% (inactive)
3,Cc1cc(C)cc(NC(=O)NCc2noc3ccccc23)c1,52% (inactive)
4,CCOC(=O)c1c(C)[nH]c(C)c1S(=O)(=O)N1CCC(C(=O)Nc2ccc(C)c(Cl)c2)CC1,79% (inactive)
5,Cc1ccc(C(C)C)c(OCC(=O)Nc2cc(-c3nc4ccccc4[nH]3)ccc2C)c1,71% (inactive)
6,Cc1ccc(F)cc1NC(=O)CCc1c(C)nn(-c2ccc(N3CCCC3)nn2)c1C,78% (inactive)
7,CCc1nc2ccc(C(=O)NCCc3ccc(OC)c(OC)c3)cc2nc1CC,88% (inactive)
8,Oc1c(C(c2ccccc2)N2CCC3(CC2)OCCO3)sc2nc(-c3ccco3)nn12 (stereo not given),69% (inactive)
9,CCOC(=O)c1ccc(NC(=O)CCn2c(=O)c3cccn3c3ccccc32)cc1,91% (inactive)
10,Cc1oc(-c2ccc(Cl)cc2)nc1CS(=O)CC(=O)N1CCN(c2cccc(C(F)(F)F)c2)CC1 (stereo not given),99% (inactive)
11,COc1ccc(CCNC(=O)C(=O)NCC(c2ccco2)S(=O)(=O)c2ccccc2)cc1OC (stereo not given),54% (inactive)
12,CCOc1ccc(CCNC(=O)c2cc3c(s2)-c2c(C)cccc2OC3)cc1,98% (inactive)
13,CCSc1nc(-c2ccccc2)nc2c1Cc1c(CO)cnc(C)c1O2,93% (inactive)
14,CCCCNC(=O)Cn1ncc2c(C)n(Cc3cccc(Cl)c3)c(C)c2c1=O,93% (inactive)
15,CC1CCN(S(=O)(=O)c2ccc(NC(=O)CSc3nnnn3C)cc2)CC1,97% (inactive)
16,CCOC(=O)c1c(-c2ccccc2)oc2cc(Br)c(OCC(N)=O)cc12,79% (inactive)
17,COc1ccc(N2CCN(C(=O)c3ccc4c(c3)CCN4S(C)(=O)=O)CC2)cc1,57% (inactive)
18,COc1cccc(NC(=O)NCc2ccc3c(c2)CCN3C(=O)c2ccccc2)c1,52% (active)
19,CCCCC(=O)N1CCN(c2nc3c(C)c(C)ccc3s2)CC1,46% (active)
20,COc1cc(NS(=O)(=O)c2cc3c(cc2C)N(C)CCO3)cc(OC)c1OC,90% (inactive)
21,CCN(C(=O)c1cc2c(s1)-c1ccccc1OC2)c1cc(Cl)ccc1OC,15% (active)
22,O=C(Nc1c(C(=O)N2CCN(c3ccc(F)cc3)CC2)oc2ccccc12)c1ccco1,74% (inactive)
23,O=C(Nc1ccc(C(F)(F)F)cc1)N1CCC(N2CCCCC2)CC1,108% (inactive)
24,O=C(NCc1ccc(Cl)cc1)C1CCCN(c2nc3ccccc3n3cccc23)C1 (stereo not given),82% (inactive)

row,SMILES,survival
1,COc1ccc(-c2nc3scc(CCNS(=O)(=O)c4ccccc4F)n3n2)cc1,90% (inactive)
2,Cc1cccc(OCCn2nnc3sc4c(c3c2=O)CCCC4)c1,65% (inactive)
3,O=C1c2oc3ccc(F)cc3c(=O)c2C(c2cccc([N+](=O)[O-])c2)N1CCCN1CCOCC1 (stereo not given),84% (inactive)
4,CCc1ccc(C2C(C#N)=C(N)Oc3cc(N)ccc32)cc1 (stereo not given),102% (inactive)
5,CC(=O)NC1=NN(C(C)=O)C2(S1)C(=O)Nc1ccccc12 (stereo not given),90% (inactive)
6,CCC(=O)Nc1ccccc1-c1nc2ccccc2n(CC(=O)Nc2ccc(C)c(C)c2)c1=O,47% (inactive)
7,Cc1cc(F)ccc1S(=O)(=O)Nc1ccc2oc3c(c2c1)CC(C)CC3 (stereo not given),56% (inactive)
8,COc1cccc(CN(Cc2ccco2)c2cnc(S(C)(=O)=O)nc2C(=O)Nc2cccc(Cl)c2C)c1,47% (active)
9,Cc1ccc(CNC(=O)Cn2c(SCC(=O)Nc3ccc(F)cc3)nc3ccccc32)cc1,126% (inactive)
10,COc1ccccc1NC(=O)c1cc2c(C)nn(-c3ccccc3)c2s1,0% (active)
11,COc1ccc(Cl)cc1NC(=O)CSc1ccc(-c2sc(C)nc2C)nn1,105% (inactive)
12,CSc1nnc2n(-c3cccc(C)c3)c(=O)c3c4c(sc3n12)CCCC4,66% (inactive)
13,Cc1cc(C)c(-c2n[nH]c3c2C(c2ccccc2F)N(CCO)C3=O)c(O)c1 (stereo not given),77% (inactive)
14,COc1cccc(NC(=O)CN2C(=O)c3cccnc3Oc3ccc(Cl)cc32)c1,80% (inactive)
15,CCOc1ccc(N2CC(NC(=O)Cc3cccs3)CC2=O)cc1 (stereo not given),73% (inactive)
16,CCOc1ccc(Sc2cc(C(=O)NC(C)c3ccccc3)c3ccccc3n2)cc1 (stereo not given),75% (inactive)
17,CCOC(=O)c1ccc2c(c1)sc1nc(-c3ccc(OCC)cc3)cn12,44% (active)
18,COc1ccc(N2CCN(C(=O)CNS(=O)(=O)c3ccc(Br)s3)CC2)cc1,32% (active)
19,Cc1cccc(NC(=O)c2cnn(-c3ccccc3)c2-n2cccc2)c1C,77% (inactive)
20,Cc1cccc(-n2nnc(-c3nc(-c4cccs4)no3)c2N)c1,87% (inactive)
21,CCN(C(=O)c1cccn(Cc2cccc(Cl)c2)c1=O)c1ccccc1,80% (inactive)
22,CCS(=O)(=O)c1nc(S(=O)(=O)c2ccc(C)cc2)c(NC)s1,102% (inactive)
23,COc1cccc2cc(-c3nc(Nc4cccc(C)c4)sc3C)c(=O)oc12,98% (inactive)
24,Cc1ccc(NC(=O)CSc2nc(-c3ccco3)cc(C(F)(F)F)n2)c(C)c1,63% (active)

row,SMILES,survival
1,CCc1ccc(CNC(=O)c2cc3ccccn3n2)cc1,97% (inactive)
2,COc1ccc(CNS(=O)(=O)c2cnc(N)nc2)cc1,-2% (active)
3,CCOC(=O)CSc1nc2cc3c(cc2c(=O)n1CCCC(=O)NCCc1ccc(OC)c(OC)c1)OCO3,-2% (active)
4,COC(=O)c1c(C)sc(-c2c(-c3ccc(F)cc3)[nH]c3[nH]c(=O)[nH]c(=O)c23)c1O,116% (inactive)
5,O=C(NCc1ccco1)c1ccc2c(c1)N(Cc1cccc(Cl)c1)C(=O)c1ccccc1S2(=O)=O,46% (active)
6,CCOc1ccc(C2=NC(c3ccc(OC)cc3)=Nc3ccc(Cl)cc3N2)cc1,71% (inactive)
7,CC(SC(=S)N1CCCCCC1)C(=O)O (stereo not given),90% (inactive)
8,CCCCCCOc1ccc(/C=C/C(=O)Nc2sc3c(c2C(=O)OC)CCC3)cc1OC,69% (inactive)
9,Cc1cc(C)nc(NC(N)=NC2CCCCC2)n1,87% (inactive)
10,COc1cccc(CN(CCO)Cc2ccccc2)c1OC,91% (inactive)
11,O=C(COc1ccccc1F)Nc1ccc(-c2nc3ccccc3s2)cc1,67% (inactive)
12,Cn1c(=O)n(C)c2cc(N3CCOCC3)c(NS(=O)(=O)c3ccc(F)cc3)cc21,126% (inactive)
13,Cc1ccc2c(c1)C(c1ccc(F)cc1)N(C(=O)C(C)C)CC(=O)N2 (stereo not given),82% (inactive)
14,Cc1cccc(-n2nnc(-c3nc(-c4cccs4)no3)c2N)c1C,60% (inactive)
15,Cc1ccc(Cl)cc1N1CCN(C(=O)c2ccc(NC(=O)c3nsc4ccccc34)cc2)CC1,6% (active)
16,CCOc1ccc(CCNC(c2cccc(Cl)c2)c2nnc(-c3ccccc3)o2)cc1OCC (stereo not given),95% (inactive)
17,Cc1ccc(NC(=O)Cn2cc3c(n2)CCCC3)cc1Cl,87% (inactive)
18,CCCCNC(=O)C1CCN(S(=O)(=O)c2cc(Br)cc3c2N(C(=O)CC)CC3)CC1,90% (inactive)
19,Cn1c(Nc2ccc(Cl)cc2)cc(=O)n(C)c1=O,93% (inactive)
20,Cc1cc(N2CCN(C)CC2)nc2ccc(NC(=O)c3ccc(C(C)(C)C)cc3)cc12,-3% (active)
21,Cc1cccc2c1-c1sc(C(=O)NCCc3ccc(Cl)cc3)cc1CO2,86% (inactive)
22,CCOc1ccc(NC(=O)c2nc(S(=O)(=O)Cc3ccccc3F)ncc2Cl)cc1,11% (active)
23,CCOc1cc(Cl)c(S(=O)(=O)n2ccnc2)cc1Cl,73% (inactive)
